This passage reports Potency results from PubChem BioAssay (Tox21).

Several values for one entry are separate records, joined by “and”; a condition that tells them apart may be missing. Equal entries are not always repeated. Inconclusive results are not listed. Some structures have more than one record in an assay (separate samples or runs), and their calls can disagree. Activity calls are given as the source filed them. Unless noted, the call rests on the fitted dose curve.

Assay [1] is described as follows: Nuclear factor erythroid 2-related factor 2/antioxidant responsive element (Nrf2/ARE) small molecule agonists: qHTS cell viability counter screen in human keratinocytes (AID 1919968; active means well fitted curve in the direction sought with a large enough effect in the repeat runs; an effect the other way counts as inactive or inconclusive; further: nearly all actives have a fitted effect of over 55% in size). The essentials:
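Parallel cytotoxicity read: KeratinoSens HaCaT cells, compound treatment 23 h, viability by CellTiter-Fluor fluorescence 1 h post-reagent.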
(Quantitative high-throughput screening tests each substance at several concentrations.)

Assay [2] deals with Gonadotropin-releasing hormone receptor (Homo sapiens) (UniProt P30968). The assay is described as follows: Human gonadotropin-releasing hormone receptor (GnRHR) small molecule agonists, calcium flux assay in GnRHR-HEK293 cells (AID 1920063). Further: nearly all actives have a fitted effect of over 35% in size. In short, it runs like this:
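Calcium flux, agonist mode, human GnRHR stably integrated in HEK293; dye 1 h at 37 C before compound; Ex/Em=480/540 kinetic read, 3 min; 15 concentrations, triplicate.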

The nature of assay [3]: G protein-coupled receptor (GPCR) small molecule agonists, calcium flux assay: HEK293 wild type cell line counter screen (AID 1920065). In short, it runs like this: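 Non-specific calcium responders were flagged by adding DMSO-dissolved compounds to dye-loaded cells and reading 480/540 nm fluorescence each second for 3 min; ATP served as positive control.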
In general terms: Calcium assays in cells follow changes in intracellular calcium, usually with a dye or a luminescent sensor.

Assay [4] is described as follows: p53 small molecule agonists, cell-based qHTS assay with human liver microsomes (AID 1963577).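 Further: p53 response element beta-lactamase reporter cells with liver microsomes plus NADPH.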 The essentials: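 Metabolically competent format: test substances, human liver microsomes and NADPH (both 0.5 mg/mL final) incubated with p53RE-bla cells 16 h at 37 C. Beta-lactamase reporter signal then quantified by fluorescence.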
Assay [5] can be described thus: p53 small molecule agonists, cell-based qHTS assay with rat liver microsomes (AID 1963578). The essentials: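 Each plate received p53RE-bla cells, then compound, then rat liver microsomes and NADPH (both 0.5 mg/mL final). Plates were held 16 h at 37 C, and beta-lactamase activity was detected with LiveBLAzer over 2 h.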
Assay [6] is described as follows: p53 small molecule agonists, cell-based qHTS assay with human liver microsomes: qHTS cell viability counter screen (AID 1963579). Further: nearly all actives have a fitted effect of over 45% in size. The essentials:
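Tox21 library compounds, delivered from DMSO stocks, were tested on p53RE-bla cells together with 0.5 mg/mL human liver microsomes and 0.5 mg/mL NADPH (final) over 16 h at 37 C; CellTiter-Glo luminescence served as the cytotoxicity measure.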

Assay [7] is described as follows: p53 small molecule agonists, cell-based qHTS assay with rat liver microsomes: qHTS cell viability counter screen (AID 1963580). Further: nearly all actives have a fitted effect of over 45% in size. The essentials:
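After the beta-lactamase ratio was read, CellTiter-Glo was added to the same wells and luminescence measured at 30 min; cells had been treated 16 h at 37 C with compounds, rat liver microsomes and NADPH (0.5 mg/mL final each).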

Assay [8] is described as follows: p53 small molecule agonists, cell-based qHTS assay: qHTS cell viability counter screen (AID 1963581). Further: nearly all actives have a fitted effect of over 45% in size. The essentials:
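Multiplexed with the reporter read, a CellTiter-Glo step (30 min, room temperature) gauges ATP-based viability of HCT-116 p53RE-bla cells after 16 h compound incubation at 37 C.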

Assay [9] in a line: p53 small molecule agonists, cell-based qHTS assay (AID 1963582; active means well fitted activation curve with a large enough effect in the signal ratio in the repeat runs, not every such curve was filed as active; the % refers to the signal ratio). In short, it runs like this: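 Beta-lactamase reporter cells (p53RE-bla) treated with compounds for 16 h at 37 C; FRET substrate, 2 h, room temperature; fluorescence intensity.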
The target of assay [10] is 5-hydroxytryptamine receptor 2A (Homo sapiens) (UniProt P28223). The assay can be described thus: 5-hydroxytryptamine receptor 2A (HTR2A) small molecule antagonists, cell-based qHTS assay (AID 1963586). Further: nearly all actives have a fitted effect of over 45% in size. In short, it runs like this: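 CHO cells stably expressing human HTR2A were plated for 18 h at 37 C, then loaded with calcium dye for 1 h. Compounds were preincubated 5 min at room temperature before DOI (4 nM solution) was added. Kinetic fluorescence was read for 3 min.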
Sequence of 5-hydroxytryptamine receptor 2A (Homo sapiens) (P28223 whole entry, looked up): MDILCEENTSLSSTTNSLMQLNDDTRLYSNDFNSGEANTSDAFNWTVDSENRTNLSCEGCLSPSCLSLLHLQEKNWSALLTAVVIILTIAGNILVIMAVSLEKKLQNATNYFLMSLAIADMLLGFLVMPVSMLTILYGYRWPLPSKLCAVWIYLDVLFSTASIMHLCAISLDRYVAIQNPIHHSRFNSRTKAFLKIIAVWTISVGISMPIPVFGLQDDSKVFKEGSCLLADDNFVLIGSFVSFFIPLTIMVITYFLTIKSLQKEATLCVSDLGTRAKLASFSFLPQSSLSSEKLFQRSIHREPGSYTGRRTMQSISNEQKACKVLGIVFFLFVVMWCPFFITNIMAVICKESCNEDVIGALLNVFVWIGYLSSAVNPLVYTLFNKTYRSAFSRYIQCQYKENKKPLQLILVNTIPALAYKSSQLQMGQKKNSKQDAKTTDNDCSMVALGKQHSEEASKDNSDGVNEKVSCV

Assay [11] shares this target. The assay can be described thus: 5-hydroxytryptamine receptor 2A (HTR2A) small molecule agonists, cell-based qHTS assay (AID 1963587). Further: nearly all actives have a fitted effect of over 30% in size. In short, it runs like this:
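CHO cells stably expressing human HTR2A, plated 18 h, loaded with calcium dye 1 h at 37 C. Agonist mode: compounds added and intracellular calcium fluorescence recorded kinetically for 2 min at 1 sec intervals.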

The target of assay [12] is Muscarinic acetylcholine receptor M1 (Homo sapiens) (UniProt P11229). The assay is described as follows: Cholinergic receptor muscarinic 1 (CHRM1) small molecule antagonists, cell-based qHTS assay (AID 1963588). Further: nearly all actives have a fitted effect of over 40% in size. The essentials:
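Compounds were tested at 15 concentrations in three independent runs. Dye-loaded CHRM1-CHO cells were exposed 5 min at room temperature before stimulation by acetylcholine added at 50nM. Intracellular calcium was read kinetically on FDSS for 3 min.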

For assay [13] the target is unchanged. The assay can be described thus: Cholinergic receptor muscarinic 1 (CHRM1) small molecule agonists, cell-based qHTS assay (AID 1963589). Further: nearly all actives have a fitted effect of over 35% in size. The essentials:
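qHTS, 15-point titration, 3 independent runs: compounds pin-transferred onto dye-loaded CHRM1-CHO cells (human M1), calcium fluorescence followed every second to detect agonism.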

Assay [14] in a line: cAMP Responsive Elements (CRE) small molecule agonists, cell-based qHTS assay (AID 1963590). In short, it runs like this:
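Quantitative HTS for CRE agonists: HEK 293T CRE-bla cells, overnight plating, 3 h compound incubation at 37 C/5% CO2, then 2 h room-temperature LiveBLAzer B/G FRET substrate loading.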

Assay [15] is described as follows: cAMP Responsive Elements (CRE) small molecule antagonists, cell-based qHTS assay (AID 1963591; active means well fitted inhibition curve with a large enough effect in the signal ratio in the repeat runs, not every such curve was filed as active; the % refers to the signal ratio). The essentials:
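Fluorescence intensity from cleaved LiveBLAzer B/G substrate (2 h, room temperature) quantified CRE-bla activity in HEK 293T cells exposed 3 h to compound with 0.25 uM final NKH477.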

The target in assay [16] is Beta-2 adrenergic receptor (Homo sapiens) (UniProt P07550). The assay is described as follows: Adrenergic beta2 receptor (ADRB2) small molecule antagonists, cell-based qHTS assay (AID 1963592). Further: nearly all actives have a fitted effect of over 50% in size. Further: potency means the concentration at half of the fitted maximal effect. The essentials: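 Assay format: CHO-ADRB2 cells, 18-20hr seeding at 37C/5% CO2, then compound plus 1nM isoproterenol agonist mix for 0.5hr RT. Homogeneous time-resolved fluorescence cAMP detection after 1hr, expressed as 665/615 nm ratio.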
Sequence of Beta-2 adrenergic receptor (Homo sapiens) (P07550 whole entry, looked up): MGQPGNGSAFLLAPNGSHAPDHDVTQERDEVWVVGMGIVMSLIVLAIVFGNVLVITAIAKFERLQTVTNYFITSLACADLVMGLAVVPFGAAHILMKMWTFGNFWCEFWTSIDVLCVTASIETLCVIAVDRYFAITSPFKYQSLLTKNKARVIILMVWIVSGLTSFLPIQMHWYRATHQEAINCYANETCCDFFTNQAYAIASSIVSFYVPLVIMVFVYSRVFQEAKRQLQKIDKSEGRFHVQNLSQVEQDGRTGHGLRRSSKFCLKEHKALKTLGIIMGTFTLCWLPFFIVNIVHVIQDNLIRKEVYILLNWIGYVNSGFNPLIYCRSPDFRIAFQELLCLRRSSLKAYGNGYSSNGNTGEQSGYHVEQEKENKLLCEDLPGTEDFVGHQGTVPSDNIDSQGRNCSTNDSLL

Assay [17] has the same target. The assay can be described thus: Adrenergic beta2 receptor (ADRB2) small molecule agonists, cell-based qHTS assay (AID 1963593).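 Further: CHO cells stably overexpressing human ADRB2.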 In short, it runs like this:
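CHO cells stably over-expressing ADRB2 were plated overnight at 37C, then dosed with compounds plus a stimulation mix containing 100uM IBMX and 25uM Ro-20-1724 for 0.5hr at room temperature. cAMP was measured by HTRF competition, 1hr.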

Assay [18] concerns the target D(2) dopamine receptor (Homo sapiens) (UniProt P14416). The assay is described as follows: Dopamine D2 receptor (DRD2) small molecule agonists, cell-based qHTS assay (AID 1963594). Further: nearly all actives have a fitted effect of over 35% in size. The essentials:
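HEK293 cells stably expressing human DRD2, pre-treated with PDE inhibitor Ro20-1724 (0.1 mM final) and compound 10 min at room temperature, then stimulated with NKH477 (200nM […]) for 30 min. cAMP read by HTRF (665/620 nm).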

Assay [19] has the same target. The assay can be described thus: Dopamine D2 receptor (DRD2) small molecule antagonists, cell-based qHTS assay (AID 1963595; active means well fitted inhibition curve with a large enough effect in the signal ratio in the repeat runs, with a control signal flat; the % refers to the signal ratio). The essentials:
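Human DRD2 antagonist qHTS measuring cAMP by HTRF. The cells are exposed to compound for 10 min, then to NKH477 (200 nM) and quinpirole (12 nM) for 30 min at RT, with Ro20-1724 (0.1 mM) present throughout.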

In assay [20] the target is KiSS-1 receptor (Homo sapiens) (UniProt Q969F8). The assay can be described thus: Human kisspeptin (KISS1R) small molecule agonists, calcium flux assay in KISS1R-HEK293 cells (AID 1920064; active means well fitted curve in the direction sought with a large enough effect in the repeat runs; an effect the other way counts as inactive or inconclusive). In short, it runs like this:
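Triplicate 15-concentration series were applied to dye-loaded human KISS1R HEK293 cells, and agonist-evoked calcium fluorescence was captured for 3 min.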

Sequence of KiSS-1 receptor (Homo sapiens) (Q969F8 whole entry, looked up): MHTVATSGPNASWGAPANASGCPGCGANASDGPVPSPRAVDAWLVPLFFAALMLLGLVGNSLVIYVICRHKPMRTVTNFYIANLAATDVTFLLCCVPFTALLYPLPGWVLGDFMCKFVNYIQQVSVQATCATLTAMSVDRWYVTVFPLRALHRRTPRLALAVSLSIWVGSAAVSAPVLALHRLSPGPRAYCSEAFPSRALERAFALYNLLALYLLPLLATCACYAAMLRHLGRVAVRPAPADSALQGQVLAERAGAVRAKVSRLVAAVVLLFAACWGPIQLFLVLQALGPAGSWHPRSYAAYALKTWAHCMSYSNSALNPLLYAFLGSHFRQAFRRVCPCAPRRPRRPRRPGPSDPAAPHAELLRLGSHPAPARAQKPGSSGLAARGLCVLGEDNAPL
Sequence of Muscarinic acetylcholine receptor M1 (Homo sapiens) (P11229 whole entry, looked up): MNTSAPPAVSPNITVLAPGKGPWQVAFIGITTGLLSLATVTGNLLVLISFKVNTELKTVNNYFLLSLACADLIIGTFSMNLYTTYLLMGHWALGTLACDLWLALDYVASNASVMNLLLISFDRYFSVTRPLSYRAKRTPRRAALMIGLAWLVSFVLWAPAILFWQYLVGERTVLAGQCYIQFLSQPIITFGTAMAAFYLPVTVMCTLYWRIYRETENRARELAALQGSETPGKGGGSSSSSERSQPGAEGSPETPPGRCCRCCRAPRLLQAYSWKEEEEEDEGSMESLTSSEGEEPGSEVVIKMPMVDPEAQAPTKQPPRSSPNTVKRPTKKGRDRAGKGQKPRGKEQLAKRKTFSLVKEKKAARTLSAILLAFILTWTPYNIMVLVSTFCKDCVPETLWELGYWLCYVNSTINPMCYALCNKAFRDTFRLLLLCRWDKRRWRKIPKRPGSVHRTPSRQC
Sequence of D(2) dopamine receptor (Homo sapiens) (P14416 whole entry, looked up): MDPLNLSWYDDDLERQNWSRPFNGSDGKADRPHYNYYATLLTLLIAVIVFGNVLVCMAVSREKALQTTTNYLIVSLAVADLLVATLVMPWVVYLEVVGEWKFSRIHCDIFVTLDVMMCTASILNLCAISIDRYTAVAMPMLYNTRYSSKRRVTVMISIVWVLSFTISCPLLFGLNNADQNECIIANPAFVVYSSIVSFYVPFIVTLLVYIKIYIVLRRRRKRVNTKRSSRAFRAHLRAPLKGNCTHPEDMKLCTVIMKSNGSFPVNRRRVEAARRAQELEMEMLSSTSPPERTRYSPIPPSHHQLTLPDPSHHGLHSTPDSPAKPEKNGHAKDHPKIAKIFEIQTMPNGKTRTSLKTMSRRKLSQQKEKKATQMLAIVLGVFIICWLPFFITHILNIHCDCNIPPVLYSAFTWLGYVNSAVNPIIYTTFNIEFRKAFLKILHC
Sequence of Gonadotropin-releasing hormone receptor (Homo sapiens) (P30968 whole entry, looked up): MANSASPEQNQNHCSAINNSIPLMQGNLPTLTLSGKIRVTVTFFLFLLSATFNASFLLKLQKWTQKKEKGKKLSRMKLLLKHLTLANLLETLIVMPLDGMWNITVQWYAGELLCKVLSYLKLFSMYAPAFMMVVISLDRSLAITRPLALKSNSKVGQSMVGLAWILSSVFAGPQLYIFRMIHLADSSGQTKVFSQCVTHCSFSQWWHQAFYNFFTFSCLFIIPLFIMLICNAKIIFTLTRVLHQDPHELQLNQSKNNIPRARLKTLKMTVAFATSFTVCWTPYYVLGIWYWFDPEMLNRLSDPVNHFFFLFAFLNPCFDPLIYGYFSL

For `CSc1ccc(Cl)cc1`, the Potency entry in assay [1], in [2], in assay [3], in assay [4], in assay [5] and in assay [6] was “inactive” each time. For the same compound, the Potency result in [7], in assay [8], in [9], in [10], in assay [11] and in assay [12] was “inactive” throughout. Also, the Potency entry in [13], in assay [14], in [15], in assay [16], in assay [17] and in assay [18] was “inactive” in each case. Further, in assay [19], the Potency result is “inactive”.
For `COC(=O)c1cccc(C(=O)OC)c1`, the Potency result in assay [1], in assay [20], in [3], in assay [4], in assay [5] and in assay [6] was “inactive” each time. For the same compound, the Potency entry in assay [7], in [8], in assay [9], in [10], in [11] and in [12] was “inactive” each time. In addition, the Potency result in [13], in [14], in assay [15], in [17], in assay [18] and in assay [19] was “inactive” each time. Also, the Potency entry in assay [16] is “inactive and 15.4 µM (active)”.
Turning to `CC(=O)CC(c1ccccc1)c1c(O)c2ccccc2oc1=O` (stereo unspecified), the Potency entry in [1], in assay [20], in assay [7], in assay [8], in assay [14] and in [15] was “inactive” throughout. Further, the Potency result in assay [16], in [17], in assay [18] and in [19] was “inactive” each time.
Turning to `O=C(O)c1ccc(S(=O)(=O)N(Cl)Cl)cc1`, the Potency entry in [1], in assay [20], in assay [3], in assay [4], in [5] and in assay [6] was “inactive” in each case. Further, the Potency result in [7], in [8], in assay [9], in [10], in assay [11] and in assay [12] was “inactive” each time. In addition, the Potency entry in assay [13], in [14], in assay [15], in [16], in assay [17] and in assay [18] was “inactive” in each case. Besides, in assay [19], the Potency entry was “inactive”.
`O=NO`: the Potency entry in [1], in assay [2], in assay [20], in assay [3], in assay [10] and in assay [11] was “inactive” each time. Also, the Potency entry in [12], in [14], in assay [15], in [16], in assay [18] and in assay [19] was “inactive” in each case.
With `O=C(O)c1cccnc1`, the Potency result in assay [1], in [2], in assay [20], in [3], in assay [14] and in [15] was “inactive” throughout. The Potency result in assay [16], in assay [17], in assay [18] and in [19] was “inactive” throughout.
With `Nc1ccc(O)c(C(=O)O)c1`, the Potency entry in assay [1], in [20], in assay [3], in [4], in assay [5] and in assay [6] was “inactive” throughout. For the same compound, the Potency result in assay [7], in assay [8], in assay [9], in assay [10], in [11] and in assay [12] was “inactive” throughout. For the same compound, the Potency result in assay [13], in assay [15], in assay [16], in assay [18] and in assay [19] was “inactive” each time.
